According to PubChem BioAssay AID624040 (The Scripps Research Institute Molecular Screening Center, 2012):
Hit rate of the full screen: of about 360,000 compounds, about 2,100 (0.58%) were called active.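 The calls were made as follows: active = inhibition above a per-plate cutoff, the mean of that plate's test compounds plus 3 SD (cut at about 27% in these data); inactive = the rest.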 The list comes from a sample in which actives are over-represented; it also holds similar structures and randomly drawn compounds.

molecular target: Muscarinic acetylcholine receptor M5 (Homo sapiens) (UniProt P08912); assay: human M5 muscarinic receptor antagonists, primary screen, CHO cells, Fluo-8 calcium fluorescence (AID 624040); conditions: CHO-hM5 cells, ACh EC80, at 3 µM, stronger effect = higher value;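 also: 0% = acetylcholine EC80 with DMSO and 100% = DMSO without agonist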
Sequence (P08912 whole entry, looked up): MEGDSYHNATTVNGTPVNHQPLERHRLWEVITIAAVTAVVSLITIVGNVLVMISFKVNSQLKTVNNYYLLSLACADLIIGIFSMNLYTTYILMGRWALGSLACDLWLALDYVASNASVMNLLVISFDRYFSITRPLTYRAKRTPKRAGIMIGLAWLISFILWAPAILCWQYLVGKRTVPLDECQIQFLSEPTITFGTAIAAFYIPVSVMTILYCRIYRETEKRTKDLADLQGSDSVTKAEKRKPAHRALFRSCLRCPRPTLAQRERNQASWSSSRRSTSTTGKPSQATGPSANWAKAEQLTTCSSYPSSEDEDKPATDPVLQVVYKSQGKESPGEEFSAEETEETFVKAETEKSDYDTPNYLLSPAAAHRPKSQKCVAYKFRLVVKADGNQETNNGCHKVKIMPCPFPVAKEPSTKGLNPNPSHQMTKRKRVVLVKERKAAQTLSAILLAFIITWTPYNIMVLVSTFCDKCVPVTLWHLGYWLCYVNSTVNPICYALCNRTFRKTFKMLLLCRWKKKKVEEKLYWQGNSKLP

| Compound | inhibition |
| --- | --- |
| COc1ccccc1C(CNC(=O)c1ccc(C)c(S(=O)(=O)N2CCCCC2)c1)N(C)C (configuration not stated) | 98.7% (active) |
| OC(COc1ccc2ccccc2c1)Cn1cncn1 (configuration not stated) | -0.83% (inactive) |
| O=C1NC[C@H](Cc2ccc(O)cc2)N(C[C@@H]2CCCN2C[C@H](Cc2ccccc2)N2C[C@H](Cc3ccccc3)N(CC3CCCCC3)C(=O)C2=O)C1=O | -4.87% (inactive) |
| CC(=O)Nc1ccc(NC(=O)C(C)OC(=O)C2CC(=O)N(CCc3ccccc3)C2)cc1 (configuration not stated) | 7.46% (inactive) |
| C/C(CC(O)(/C=N/O)c1ccccc1)=N\O (configuration not stated) | -4.45% (inactive) |
| c1ccc(C(=NNc2nc3ccccc3s2)c2ccccn2)cc1 | 53.7% (active) |
| Cc1cc2oc(=O)cc(CN3CCN(S(=O)(=O)c4cccs4)CC3)c2cc1C(C)C | 6.3% (inactive) |
| S=C(NCCCc1ccccc1)Nc1ccc(Br)cc1 | 27.8% (active) |
| CC(C)CN(C(=O)CSc1ncnc2sccc12)C1CCS(=O)(=O)C1 (configuration not stated) | 1.5% (inactive) |
| CCOc1ccc(-n2c(N)c(C(=O)NCC3CCCO3)sc2=S)cc1 (configuration not stated) | 3.05% (inactive) |
| CCOc1ccc(CCN2C(=S)N([C@@H](CC(C)C)CN3CCC[C@@H]3CN3C(=S)NC[C@@H]3Cc3ccc(O)cc3)C[C@@H]2Cc2ccc(O)cc2)cc1 | 0.29% (inactive) |
| N#C/C=C\Oc1ccc(Cl)cc1N | 1.41% (inactive) |
| CCCOCC(O)CC(CC)C(=O)NNC(=S)Nc1ccccc1 (configuration not stated) | -7.7% (inactive) |
| CCCCN(C(=O)C(CCSC)N1C(=O)c2ccccc2C1=O)c1c(N)n(CCC)c(=O)[nH]c1=O (configuration not stated) | -3.24% (inactive) |
| Cc1cn([C@H]2C[C@H](O)[C@@H](/C=C/C(=O)NCCCc3ccccc3)O2)c(=O)[nH]c1=O | 6.27% (inactive) |
| Cc1ccc(S(=O)(=O)n2oc(=O)c(C3CCCCC3)c2N)cc1 | 33.2% (active) |
| O=C(NC(=S)NC1CCS(=O)(=O)C1)c1cccc([N+](=O)[O-])c1 (configuration not stated) | -3.13% (inactive) |
| CCCCCCC(O)(CCN1CCCCC1)c1ccccc1 (configuration not stated) | 97.8% (active) |
| Cc1cc(N2CCCC2)ccc1NC(=O)COc1ccc(Cl)cc1 | -1.18% (inactive) |

| Compound | inhibition |
| --- | --- |
| O=C(O)CCC(=O)Nc1ccc(OCC2CCCO2)cc1 (configuration not stated) | -4.56% (inactive) |
| COc1cccc(C(O)c2nc(-c3ccc(C)c(C)c3)cs2)c1 (configuration not stated) | 2.71% (inactive) |
| Cc1c(C)c(C)c(S(=O)(=O)N2CCC3(CC2)OCCO3)c(C)c1C | 5.79% (inactive) |
| CC(=O)N1CCC(N(C(=O)Nc2ccc(Cl)cc2)C(C)C)CC1 | 12.4% (inactive) |
| COc1cc(C)nc(N2CCCC(C(=O)NCC(C)C)C2)n1 (configuration not stated) | -3.29% (inactive) |
| CN1CCN(S(=O)(=O)c2cccc(C(=O)N3CCc4ccccc43)c2)CC1 | 5.4% (inactive) |
| Nc1c(C(=O)c2cccs2)sc2nsc(SCCN3CCCCC3)c12 | 47.4% (active) |
| CN(C(=O)CN1CCN(c2cc(-c3ccc(OCc4ccccc4)cc3)ncn2)CC1)c1ccccc1 | 27.1% (active) |
| COc1cc(OC)c2ccc(=O)oc2c1C(CCN1CCN(c2ccccc2)CC1)c1ccc2c(c1)OCO2 (configuration not stated) | 31.3% (active) |
| CC(=O)c1c(N2CCOCC2)nc(=S)n(Cc2ccccc2)c1C | 10% (inactive) |
| C[C@H](CO)N1C[C@H](C)[C@@H](CN(C)S(=O)(=O)c2ccc(F)cc2)OCc2cnnn2CCCC1=O | -6.37% (inactive) |
| COc1ccc(CN2CC(C(=O)NC3CCCCC3)CC2=O)cc1 (configuration not stated) | -0.55% (inactive) |
| Cc1ccc(C(=O)NCC(c2cccs2)N(C)C)cc1S(=O)(=O)N1CCOCC1 (configuration not stated) | 4.49% (inactive) |
| O=C(NCc1ccco1)C(c1ccncc1)N(C(=O)Cn1nnc2ccccc21)c1ccccc1 (configuration not stated) | 9.94% (inactive) |
| O=S(=O)(NCCCc1ccccc1)c1ccc(Br)cc1 | 6.97% (inactive) |
| CCc1c(Nc2ccccc2Cl)nc(N)[nH]c1=O | 6.79% (inactive) |
| Cc1ccc(S(=O)(=O)NCCC(=O)NC2CCN(Cc3ccccc3)CC2)cc1 | 6.57% (inactive) |
| CCOc1ncccc1C(=O)OCC(=O)NC1CC1 | 10.6% (inactive) |
| Cc1cccc(N(Cc2ccccc2)C(=O)c2cc(S(=O)(=O)N3CCOCC3)ccc2F)c1 | 1.23% (inactive) |

| Compound | inhibition |
| --- | --- |
| C=CC1=C(C(=O)O)N2C(=O)[C@@H](NC(=O)/C(=N/OCC(=O)O)c3csc(N)n3)[C@H]2SC1 | -2.27% (inactive) |
| CC(C)C[C@H](NC(=O)N1CCn2c1nc1ccccc12)C(=O)NC1CC1 | 0.78% (inactive) |
| O=C(Nc1ccc(S(=O)(=O)NCC2CCCO2)cc1)c1ccc(F)cc1 (configuration not stated) | 1.2% (inactive) |
| CCC(C)(C)NC(=O)CN(C(=O)C(=O)Nc1ccc2c(c1)OCCO2)C(C)(C)CC | 1.43% (inactive) |
| COC(=O)[C@@]12C[C@@H](CC(=O)N3CCCCC3)C(=O)N(Cc3ccc4c(c3)OCO4)C1=CCC(C)(C)C2 | -4.41% (inactive) |
| Cn1cccc1C(=O)N1CCc2ccccc2C1 | -2.44% (inactive) |
| Cn1c(CCCOc2ccc(Cl)cc2Cl)n[nH]c1=S | 6.7% (inactive) |
| CCN(CC)S(=O)(=O)c1ccc(N(C)Cc2ccc(C(F)(F)F)cc2)nc1 | 29% (active) |
| CC1CN(c2nc(-c3ccccc3)nnc2-c2ccccc2)CC(C)O1 (configuration not stated) | 0.03% (inactive) |
| COc1ccc(CNS(=O)(=O)c2cc(-c3cc(C)no3)ccc2C(C)C)cc1 | 27.2% (active) |
| Cc1cc(C)c(OCC(=O)N(Cc2cccs2)C2CCS(=O)(=O)C2)c(C)c1 (configuration not stated) | 5.07% (inactive) |
| COc1ccc(C(C(=O)NCC2CCCO2)N(C(=O)Cn2nnc3ccccc32)c2ccc(NC(C)=O)cc2)cc1OC (configuration not stated) | -5.21% (inactive) |
| CCOC(=O)c1c(/N=C/C2C(=O)CC(C)(C)CC2=O)sc(C)c1C | -2.97% (inactive) |
| COc1ccccc1OCCNC(=O)CCNC(=O)c1ccccc1Cl | 17.2% (inactive) |
| CCc1ccc[n+](-c2nc([O-])sc2C=O)c1 | 9.19% (inactive) |
| COc1ccc(CC(=O)Nc2nc(-c3ccc(F)c(F)c3)cs2)cc1OC | 32.4% (active) |
| COc1ccc(NC(=O)CC2C(=O)NC3CCCCC3N2C(=O)c2ccc(F)cc2)cc1 (configuration not stated) | 23.2% (inactive) |
| CCSc1nsc(NC(=O)Nc2cccc(C(C)=O)c2)n1 | 22.5% (inactive) |
| COc1ccc(C(O)(C2CCCCC2)C(CN2CCCC2)c2ccccc2)cc1 (configuration not stated) | -3.7% (inactive) |
